In PubChem BioAssay AID743314 (Broad Institute, 2014):
Entries with a potency or affinity are not part of this list. Records with an inconclusive call do not appear. Active and inactive are the calls of the source.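 How the source made its calls: active means fitted half-maximal concentration no higher than twice the top tested dose, in every repeat run; inconclusive means repeat runs disagree, poor fit, or flat partial inhibition; inactive means the rest.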

These molecules were tested against Endoplasmic reticulum aminopeptidase 1 (Homo sapiens) (UniProt Q9NZ08) (assay: inhibition of human ERAP1 enzyme activity – biochemical, cherry-pick, set 2, plate reader, dose response (AID 743314;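 further: 0% = neutral control wells and -100% = L-leucinethiol positive control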)). Settings: Recombinant ERAP1, Leu-AMC fluorescence, 60 min; series mostly up to 11 µM; activity change, negative = inhibition: at the top concentration.
Endoplasmic reticulum aminopeptidase 1 (Homo sapiens), sequence (Q9NZ08 whole entry, looked up): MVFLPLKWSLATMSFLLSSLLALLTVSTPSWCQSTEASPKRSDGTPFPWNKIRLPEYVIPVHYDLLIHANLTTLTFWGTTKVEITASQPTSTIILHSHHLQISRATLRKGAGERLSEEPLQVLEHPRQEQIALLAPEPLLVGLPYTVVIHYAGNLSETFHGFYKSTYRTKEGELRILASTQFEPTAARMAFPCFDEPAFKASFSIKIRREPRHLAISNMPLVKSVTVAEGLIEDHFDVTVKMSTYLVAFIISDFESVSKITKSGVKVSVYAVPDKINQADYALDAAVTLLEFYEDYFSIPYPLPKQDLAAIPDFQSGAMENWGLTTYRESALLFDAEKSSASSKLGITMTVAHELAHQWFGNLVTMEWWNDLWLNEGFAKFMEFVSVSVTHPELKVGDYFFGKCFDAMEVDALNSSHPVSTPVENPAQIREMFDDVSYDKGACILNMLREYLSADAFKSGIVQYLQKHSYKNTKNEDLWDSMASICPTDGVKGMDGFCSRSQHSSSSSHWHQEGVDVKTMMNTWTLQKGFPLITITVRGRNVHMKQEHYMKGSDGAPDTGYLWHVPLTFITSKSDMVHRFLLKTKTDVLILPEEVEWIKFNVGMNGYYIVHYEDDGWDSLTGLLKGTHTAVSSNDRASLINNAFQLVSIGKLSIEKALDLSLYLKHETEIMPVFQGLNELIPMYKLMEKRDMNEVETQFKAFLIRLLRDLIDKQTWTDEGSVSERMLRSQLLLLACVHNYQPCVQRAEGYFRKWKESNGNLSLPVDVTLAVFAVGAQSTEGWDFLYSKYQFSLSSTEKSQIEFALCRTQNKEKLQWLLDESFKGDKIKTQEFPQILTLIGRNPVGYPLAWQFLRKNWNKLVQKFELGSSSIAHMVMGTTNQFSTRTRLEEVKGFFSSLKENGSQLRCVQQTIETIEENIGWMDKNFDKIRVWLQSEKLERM

Activity change, negative = inhibition, inactive:
CCCNC(=O)C[C@H]1CC[C@@H]2[C@H](COC[C@H](O)CN2C(=O)Nc2cccc(Cl)c2)O1 56.5%, Cc1noc(C)c1NC(=O)N(C)C[C@H]1Oc2c(NC(=O)Nc3ccc(F)cc3)cccc2C(=O)N([C@@H](C)CO)C[C@@H]1C 16.4%, COc1ccc2c3c(n(C)c2c1)[C@H](CO)N(C)CC31CN(C(=O)c2cccnc2)C1 21.1%, CCCNC(=O)N1C[C@@H](C)[C@@H](OC)CN(C)C(=O)c2cc(NS(=O)(=O)CC(F)(F)F)ccc2OC[C@@H]1C 53.2%, CCn1c(SCC(=O)NC2CCCCC2)nc2ccccc2c1=O -8.12%, O=C(NCCN1CCCC1)[C@H]1[C@H](CO)[C@H]2Cn3c(cccc3=O)[C@@H]1N2C(=O)NC1CCCC1 25.1%, CCOC(=O)c1nnn(CC(=O)Nc2ccccc2)c1C(=O)OCC -2.98%, O=C(c1ccc(F)cc1)N1CC2(C1)[C@@H](c1ccccc1)[C@@H](CO)N2Cc1ccccn1 27.3%, COc1ccc(CCC(=O)NC2CCCc3ccccc32)cc1OC (centres undefined) -13.1%, C[C@H](CO)N1C[C@H](C)[C@@H](CN(C)C)Oc2c(NC(=O)Nc3ccc(C(F)(F)F)cc3)cccc2C1=O 64.7%, CN(C)C(=O)c1cccc(-c2ccc3c(c2)[C@@H]2[C@@H](CCN2Cc2nccs2)[C@@H](CO)N3)c1 33.6%, COc1ccc(S(=O)(=O)NC[C@@H]2CC[C@H]3[C@H](CN3Cc3cc(F)ccc3F)O2)cc1 36.2%, O=C(c1ccc(F)cc1)N1CC2(C1)[C@H](c1ccccc1)[C@@H](CO)N2Cc1ccccn1 19.7%, C[C@@H]1CCCCO[C@H](CN(C)S(=O)(=O)c2ccccc2)[C@H](C)CN([C@H](C)CO)C(=O)c2cc(NS(=O)(=O)c3ccc(Cl)cc3)ccc2O1 22%, CCN(CC)CCCN=C1N[C@@H](c2cccc(C(F)(F)F)c2)C(C(=O)OC)=C(C)N1CC -14.6%, CS(=O)(=O)N(CC(=O)N1CCOCC1)c1cccc(Cl)c1 -6.98%, Cc1ccc(OCC(=O)Nc2ccc(S(=O)(=O)N(C)C3CCN(C)CC3)cc2)c(C)c1 -1.18%, N#Cc1ccc(-c2ccc([C@H]3[C@H](CO)N4C(=O)CN(C(=O)C5CC5)C[C@@H]34)cc2)cc1 22.1%, COc1ccc2c3c([nH]c2c1)[C@@H](CO)N(C(C)=O)CC31CN(S(=O)(=O)c2cccs2)C1 25.8%, C[C@H](NC(=O)C[C@H]1CC[C@H]2[C@@H](COC[C@H](O)CN2C(=O)Nc2ccccc2)O1)c1ccccc1 46.1%, COc1ccc(CN(C)C[C@H]2OCCCC[C@H](C)Oc3ccc(NS(=O)(=O)c4cccs4)cc3C(=O)N([C@@H](C)CO)C[C@@H]2C)cc1 38.5%, CCn1cc(CN2CCCC(C(=O)Nc3ccc(-c4nc5ccccc5[nH]4)cc3)C2)c(C)n1 (centres undefined) 82.3%, CCCCC1CCC(C(=O)OC(C)C(=O)Nc2ccc(NC(C)=O)cc2)CC1 (centres undefined) -2.34%, O=C(CC1CC1)N1[C@@H](CO)[C@@H](c2ccccc2)C12CN(Cc1cc(F)ccc1F)C2 14%, CCCN1[C@@H]2c3ccc(-c4cccnc4)c(=O)n3C[C@H]1[C@H](CO)[C@H]2C(=O)NCCc1cn(C)cn1 38.1%, N#Cc1c(NC(=O)c2cccc(S(=O)(=O)Nc3ccc(C(=O)O)cc3)c2)sc2c1CCCC2 -7.29%, O=C(O)c1ccc(N2N=C(c3ccccc3)CC2c2ccccc2)cc1 (centres undefined) -7.44% [at 2.6 µM], CN1c2ccc(-c3ccccc3)cc2[C@H]2[C@H](CCN2C(=O)c2ccccc2)[C@@H]1CO 34.8%, CCN(CC)CCCN=C1N[C@@H](c2ccccc2)C(C(=O)OC)=C(C)N1CC -11.5%, C[C@@H]1CN([C@@H](C)CO)C(=O)c2cc(NC(=O)CCN3CCOCC3)ccc2O[C@@H]1CN(C)S(=O)(=O)c1ccccc1 15.8%, COc1ccc(NC(=O)Nc2cccc3c2O[C@H](CN(C)Cc2ccc(C(=O)O)cc2)[C@H](C)CN([C@H](C)CO)C3=O)cc1 49.6%, O=C(O)c1cccc(NC(=O)c2ccccc2NC(=O)c2cccc([N+](=O)[O-])c2)c1 110% [at 5.6 µM], COc1ccc(C2=NN(c3ccc(C(=O)O)cc3)C(c3ccc(OC)c(OC)c3)C2)cc1 (centres undefined) 364%, CCc1ccc(NS(=O)(=O)c2ccc(C)c(C(=O)N3CCOCC3)c2)cc1 -17.5%, COc1ccc(CN(C)C[C@@H]2OCCCC[C@H](C)Oc3ccc(NS(=O)(=O)c4cccs4)cc3C(=O)N([C@@H](C)CO)C[C@H]2C)cc1 44.6%, CN1C2=NCCN2C(=O)c2cc(Cl)ccc21 -10.8%, Cc1ccc2nc3c(cc(C(=O)NCc4ccccc4)c(=N)n3CCCn3ccnc3)c(=O)n2c1 51.3%, CC(=O)N1CC[C@@H]2[C@@H](CO)N(C)c3ccc(-c4ccc(C#N)cc4)cc3[C@@H]21 -0.418%, COc1ccc(C#Cc2cccc(-c3nc(C(=O)N4CCN(C)CC4)cc4c3[C@@H](CCO)N(S(=O)C(C)(C)C)C4)c2)cc1OC (some centres undefined) 37.6%
